# Data from PubChem BioAssay AID1159506 (National Center for Advancing Translational Sciences (NCATS), 2015).
# Whole data set: some 59,000 sequences, median the read-out near -0.00055, cut for the lowest 2% near -2. Many of the other results were omitted from the sample, so the lowest values are more common in it than they were.
# Experiment: Identification of proteins required for the processing of the EWS-FLI1 nascent transcript;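 also: robust z of luciferase light less the median z of siRNAs with the same seed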
# Settings: TC32 Ewing sarcoma NR0B1-luc vs CMV-luc (EWS-FLI1 target promoter against control promoter), 48 h; screened at 20 nM (by protocol)
# Experimental: Ewing sarcoma (ES) cells depend on the EWS-FLI1 fusion transcription factor for cell survival. Using an assay of EWS-FLI1 activity and genome-wide siRNA screening we have identified proteins required for the processing of the EWS-FLI1 nascent transcript. Parallel genome-wide siRNA-mediated RNAi screens were conducted in Ewing sarcoma TC32 cell lines expressing a luciferase (luc) reporter protein driven by either the promoter of the EWS-FLI1 target gene NR0B1 (TC32-NR0B1-luc) or the CMV promoter (TC32-CMV-luc). Luciferase activity was assessed 48 hours post siRNA-transfection.
# Twenty microl of serum-free media containing Lipofectamine RNAiMax (0.05 microl) was added to wells containing siRNA (0.8 pmol). Lipid and siRNA were allowed to complex for 45 min at ambient temperature before addition of 600 cells in RPMI-1640, 20% FBS to yield final transfection mixtures containing 20 nM siRNA in RPMI-1640, 10% FBS. Luciferase expression was measured using OneGlo (Promega, Madison, WI). The genome-wide screening campaign was conducted using Ambion's human genome library version 4.1 (Ambion, Austin TX). This library targets approximately 21000 human genes, three siRNAs per gene. Each siRNA is arrayed in an individual well of a 384-well plate. Parallel transfections were conducted in TC32-NR0B1-luc and TC32-CMV-luc cell lines and luciferase expression (OneGlo, Promega) was assayed 48 h later on a PerkinElmer Envision 2104 Multilabel plate reader (PerkinElmer, Waltham, MA). Qiagen's AllStars Negative control was incorporated on all screening plates for normalization (16 wells per plate). Qiagen, Germantown, MDsiGL4 was incorporated as a positive transfection control (16 wells per plate) on all plates. […] The raw luciferase data for the NR0B1- and CMV-luc screens were normalized and z-score-MAD transformed using standard methods (Chung et al., 2008). The miRNA-like seed sequence of every siRNA was determined and the median z-score for all siRNA sequences with the same seed sequence was calculated. This z-score was subtracted from the z-score associated with each siRNA with that seed sequence to generate a seed-adjusted z-score value (Z) that was used when the results for the three siRNAs corresponding to each gene were compared (Marine et al., 2012)
row,Sequence,seed-corrected z-score
1,UCCGUGAGAACUCAUAAGG against TG,-0.13
2,AAAGAGGAAACGGUAGGCC against JAGN1,-2.67
3,UGCUCUAUCUCUGUCAGGG against RORC,0.626
4,UGUUCUUGAACUGUAGUAC against RNF40,0.119
5,UUUAAUGUCCCAGUCCUCG against TMEM160,0.858
6,UCUUCGUUCUUGUCGAUCU against MED15,2.07
7,AAUCUCUCGGUUUCGAUUC against HYKK,1.15
8,UGGGUAGUUAGACUUGAUC against ZNF160,-2.52
9,UUACUUGUACCCGCUGUUC against RLTPR,-0.488
10,AAGUUUUCCAACGUACUCU against IL4,0.239
11,UAUGGAACUGUAUAUAGGA against EVA1C,0.1
12,UGUAUUUUAUGUCUCUCCC against PLAC8L1,-0.115
13,AAAGGGACGCUCAACCACC against HIST1H4K,-1.31
14,ACAGCUACCACAAAUGCAG against NDUFB3,1.34
15,UAUUGUAGAUUGAACAGCC against NSMCE2,0.561
16,UUGGUAGAGAGGUAAAAUG against KRTAP4-4,1.06
17,UUCCGUUGAUUCUUUCUCC against KAT5,-1.63
18,UAAAUAGUUCUCGUCUUUC against EHF,0.511
19,UCUCUUGAGAGCGCGGUUG against RGS8,1.31
20,UGUGAGAUCAGGAAUUGAC against TMEM65,-0.934
21,AAUCUGCUUCUUUAAGUCG against RBBP6,-2.31
22,AAUGGUGUUGCUCUUCUCC against ZNF23,1.51
23,UAUAGUAAAGCCCAGACGG against CNTNAP3,-2.74

row,Sequence,seed-corrected z-score
1,UUAGCAUUAAAACAGGUAG against GC,-0.347
2,UCAACUUCCAUGAUUUUCC against IGF2BP2,-0.332
3,UGAUCAUCAGCGGUGAGGC against HMGB3P19,-1.07
4,UUUUUCUUCACAGGUGUUU against HIST1H1D,-0.582
5,AUAGUUAAUUGAAUUUCGG against BMPR2,-0.638
6,UAGUCGAUUAAACAGAGCC against RBPJ,0.0342
7,UGAACUCCUUCAAUCCUGC against AHSP,0.888
8,AAGUUGUCAAACAAGCCCU against CHTF18,-3
9,UCUUCGUCCACUCUGAAUC against NMU,-2.29
10,UUUCCAUAGGAGACGAUGC against CTSG,0.0794
11,UUUCAUUGAAGCGGAAGCG against CRYGD,0.834
12,UAGUGAUAGAUACUGUUCC against HGF,-0.568
13,UUUUUCCAUACUUCAAGCC against QRICH1,-0.708
14,AAACUUGUCAUCAGCACGC against MUC13,0.662
15,UCAAUGCUCAGGGAACUGC against C1orf216,2.53
16,UUGAAGACCACGUACAUGG against SLC35D3,-0.373
17,ACAGCUAUAAAGGUGAUCC against MTMR1,-2.56
18,UGCCGUUUCAUCUUGUACC against NKX2-4,-2.69
19,AAAGGCGUAGAGGAGCUGG against TRIB3,-3.4
20,UCAAGAGAAUUCUGUAAUC against C5orf60,-0.0754
21,UGUGGUUCAACAAGAAGCU against CD177,-1.65
22,AUAAAUGAUACGGGUGCUC against TPI1,-0.201
23,AUUGUUCCCAUAGAGUUCC against BCL2L1,3.29

row,Sequence,seed-corrected z-score
1,UCUUCGUCCACAUUGGUUC against EPG5,-11.6
2,AUUCUUAUCCAUCCGAUCC against CTTN,-0.272
3,AACUGAAAUAGAAGUAUCC against TMED6,-0.476
4,UUACUAAAGACUGACAACC against ZNF208,-0.0968
5,UCAAUUCAGACUGUAAUGC against PTPDC1,-0.0227
6,UAUAUUGCUCGGUCAAGUC against RBM4,-0.89
7,UAGGAUCCAGGGUUAGUUU against RPL18,-2.17
8,UGCAUUUCUAUAUUCAACC against TLE4,-0.442
9,UGCAUGAUGAGUGAGGUGC against CYP26B1,-0.927
10,UGAGUAAACAGCCUCAGUC against CMIP,-0.223
11,UGAUGUACAGCUGAGGACC against ELMO2,-2.32
12,UAAGAUUGGAGAGAUUGCC against SLC10A4,0.287
13,AUUGAUGUCAAUCACAUGC against PCDHGA3,-0.895
14,GAUGCUACGAUACCAGCCA against LYPLA2P2,1.26
15,UUGGUGCACAGCCUGGUAC against TSPAN32,-0.435
16,UACAUCUAAUUCACAGUUC against F9,0.676
17,UAUUUAUUAGAAACAUGGG against ZNF415,-2.45
18,UAAUUGUCAGCUGAUUGUC against CDC6,-0.689
19,UAUUGUUAAGGACUUUAAC against DNAJB6,0.648
20,UCGAUUAAAACCGCGAUCG against PPP2R1B,-0.365
21,UGGCGCUUGAUUGGAACUC against UNC5B-AS1,-0.56
22,UUGCUUUCCACAACGAGAU against CHL1-AS2,-0.29
23,UUGCGGUAGACGAUGAUGC against ADAM8,-1.99

row,Sequence,seed-corrected z-score
1,AAGGUAGGCAAAAUUAUCC against GALNT16,1.35
2,AAUGUACUAUCUACUUGCC against ZNF507,-0.378
3,AAAUGGAAAUUCUCGAUGU against HTN1,0.36
4,UUCGCUUAACAUGCUCUCC against SKIL,-1.15
5,UUUCUGGUGACCCUUUUUC against TSG101,-0.683
6,AUAUCUACGAUCUAUAUCU against LOC645553,0.695
7,AUUAACAUAAUCUUGAUCC against CCNL2,-4.87
8,AAAGAUACAGGUUAAAGGC against HIST2H2BF,-0.321
9,UCAAGUAAACUAGUCGUUU against VKORC1L1,-0.26
10,UUUAUAGUCAAUGGUAUUG against TAF1D,-0.19
11,UCGCGGAUCAGAAAGGUGC against SOCS3,-1.04
12,UGAUCUGUGACUGCUCUUC against AP2M1,-2.2
13,UACAUUGUGAGAUCCCUGG against C17orf78,-2.15
14,UAACCUCCAUCCGAGGUGG against INHA,-0.1
15,UCUGUUAGCAGCUGGUUUG against SH3D19,-2.01
16,AUGGAGACAAGUUACCUGU against DCX,-1.34
17,UCAUUUUACCUCUUCCAUC against GADL1,0.676
18,AUCUUUCCCAGGUUUUUCG against ZNF669,-2.19
19,UCUGUAACAUGCGGAGUUC against M1AP,-0.631
20,AAAUGUGAACCUGUGCUUG against MTUS2-AS1,1.42
21,UGUCUUCUAAAGUAAGUGG against ZNF77,-2.26
22,UAGGUCGAAAGAACUCAGC against PEX3,-0.0828
23,AGACUGUAAAAGAUCUGUG against CCDC106,-0.709

row,Sequence,seed-corrected z-score
1,UCAGAGACCAGCUGUUUCU against IGSF23,-0.0662
2,UCUCGAUGAAGUCAAACAG against COPG1,-2.97
3,UGCUUUAUUAUUAAUGGAC against PABPC3,-0.79
4,AAAUAGGCAAGGAAUCUUG against LARP1BP1,-1.48
5,AAACCAAUAGGAAUUGACU against HINT3,0.612
6,AAGGUUGAGAGAUGUAGCU against SPANXA1,1.05
7,UACUGAAGUAGUUAGGAUC against INO80C,1.43
8,UUCCUCGUAGGUCCACUCG against ARID3C,-0.393
9,UGUGGAUGCGGCGAUGUUC against ZNF574,0.836
10,UGGGUAUGUAGUAAUCUCG against ADGB,-3.05
11,AUAGCAAUCAUAUUCACGG against LIG4,-0.537
12,AAAUCCUCCAAACAUGUGC against ZNRF2,-0.0777
13,UCCAGUUGUAUGUAAGGGC against ZDHHC6,-1.09
14,UUGGUAUCAUCUUCUGUAG against PLXDC2,-0.075
15,UUGAAGUUUGGAUAUUACC against GABPB2,-0.668
16,AAACUGGUCAUCAUCCACC against SIKE1,0.42
17,UUCAGCACCACGCAGUUGC against C12orf65,0.924
18,AGUAUAUCACACUUGAUCC against COL4A4,-0.00727
19,UAUAUAUCGUGCUUGAUAC against RIPK2,0.0696
20,UCAUGAUCUGCGAAGUUGG against CCDC75P1,-2.24
21,UAGUUGUCGAUGUAAACUC against MUC2,-2.67
22,UAAGAUGAUCGUGAACUUG against RPL39L,0.982
23,UUAUUGUCAAGUUCUGAUG against EFCAB14,0.0178

row,Sequence,seed-corrected z-score
1,UGGGAUCUCAGCUGUAUCC against XAGE1E,-2.37
2,UAACUUUGUCUUUGGAUUC against SETD9,1.15
3,AACUUCUUCAAGGUAAUUG against PJA1,0.88
4,UUCAUAUACAGCACAAUAC against CD58,1.5
5,UUAAAUUCUUGGAAGUAGA against SCNN1B,0.779
6,UAUUGGAUCCGGUGCAACC against SYPL2,-0.246
7,AGUUCAUUAAAUAAGGUCC against TMEM33,0.17
8,UACCCAUACGGAGUAGCGA against ASMTL,-0.0723
9,UUUCGGAUGAGCACGCAGC against APRT,-0.0241
10,UUUGCUCUCAUUCUCCGCA against SF3B5,-3.03
11,ACCGUGUUCAGAUAGCCUG against RACK1,-1.01
12,UUAUUGCAGAUCUGGAUCC against CYP2C9,-2.3
13,AUAGUUAUUCUUGUCGGGC against HVCN1,-0.696
14,AAUGUUGUAGUUGAUUAGC against CCDC178,-0.836
15,UCCCUUUUAAGCAACCUAC against APOC3,-0.83
16,UGUUCUUUAAGCCUUUCCA against BLOC1S5,-0.0488
17,UUCUCGAUCAUCCUGAUCU against BGN,-3
18,AACUGGUUCAUCAGUGUCC against WDR89,-2
19,UAAUCAAUCAUAGAGAUAG against GSTO1,0.0812
